# Reference: the supplement of paper PMC8728848
# The entries come from a sample that favours the strongest signals as a whole.
# B1: BabA (Helicobacter pylori), O52269_HELPY (protein)
# chain: AEDDGFYMSAGYQIGEAAQMVKNTKGIQELSDNYENLSNLLTRYSTLNTLIKLSADPSAVNAARENLGASAKNLIGDTKNSPAYQAVLLAINAAVGFWNVVGYVTQCGGNANGQKSTSSTTIFNNEPGYRSTSITCSLNGHMPGYYGPMSIENFKKLNEAYQILQTALKNGLPALKENNGTVNVTYSYTCSGEGNDNCSLQTTGVTNQNNGTKTETQTIDGKSVTTTISSKVVDSQ
# Assays:
# Assay in all cases: glycan array binding signal (z-score within array); higher = stronger binding
# Conditions in all cases: glycan notation: IUPAC condensed, linker removed
# [1] = target: Fuc(a1-2)Gal(b1-3)GlcNAc(b1-2)Man(a1-3)[Fuc(a1-2)Gal(b1-3)GlcNAc(b1-2)Man(a1-6)]Man(b1-4)GlcNAc(b1-4)[Fuc(a1-6)]GlcNAc
# Summary of the method: (§1)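 The binding signal is a Z-score computed within each array and averaged over linkers. Arrays of the same protein sequence at different concentrations or buffers were also averaged together. Data originate from 3228 arrays in the Consortium for Functional Glycomics database, kept only where the protein sequence was available.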
# [2] = target: Fuc(a1-2)Gal(b1-4)Fuc(a1-3)]GlcNAc(b1-2)Man(a1-3)[Fuc(a1-2)Gal(b1-4)[Fuc(a1-3)]GlcNAc(b1-2)Man(a1-6)]Man(b1-4)GlcNAc(b1-4)GlcNAc
# Summary of the method: as §1
# Fuc(a1-2)Gal(b1-4)Glc6S = target: Fuc(a1-2)Gal(b1-4)Glc6S
# Summary of the method: as §1
# [3] = target: Fuc(a1-2)Gal(b1-4)GlcNAc(b1-3)[Fuc(a1-3)[Gal(b1-4)]GlcNAc(b1-6)]Gal(b1-4)Glc
# Summary of the method: as §1
# [4] = target: Fuc(a1-2)[Gal(a1-3)]Gal(b1-4)GlcNAc(b1-2)Man(a1-3)[Fuc(a1-2)[Gal(a1-3)]Gal(b1-4)GlcNAc(b1-2)Man(a1-6)]Man(b1-4)GlcNAc(b1-4)[Fuc(a1-6)]GlcNAc
# Summary of the method: as §1
# [5] = target: Fuc(a1-2)[GalNAc(a1-3)]Gal(b1-4)GlcNAc(b1-3)Gal(b1-4)GlcNAc(b1-3)Gal(b1-4)GlcNAc
# Summary of the method: as §1
# [6] = target: Fuc(a1-3)[Gal(b1-4)]GlcNAc(b1-6)[Gal(b1-3)GlcNAc(b1-3)]Gal(b1-4)Glc
# Summary of the method: as §1
# [7] = target: Fuc(a1-3)[GalNAc(b1-4)]GlcNAc6S
# Summary of the method: as §1
# [8] = target: Gal(b1-3)Gal(b1-4)GlcNAc(b1-2)Man(a1-3)[Gal(b1-3)Gal(b1-4)GlcNAc(b1-2)Man(a1-6)]Man(b1-4)GlcNAc(b1-4)GlcNAc
# Summary of the method: as §1
# [9] = target: Gal(b1-3)GalNAc(b1-4)[Neu5Ac(a2-3)]Gal(b1-4)Glc
# Summary of the method: as §1
# [10] = target: Gal(b1-3)GlcNAc(b1-3)Gal(b1-4)GlcNAc
# Summary of the method: as §1
# Gal(b1-4)Glc6S = target: Gal(b1-4)Glc6S
# Summary of the method: as §1
# [11] = target: Gal(b1-4)GlcNAc(b1-2)Man(a1-3)[Gal(b1-4)GlcNAc(b1-2)Man(a1-6)]Man(b1-4)GlcNAc(b1-4)GlcNAc
# Summary of the method: as §1
# [12] = target: Gal(b1-4)GlcNAc(b1-2)Man(a1-3)[Gal(b1-4)GlcNAc(b1-2)Man(a1-6)]Man(b1-4)GlcNAc(b1-4)[Fuc(a1-6)]GlcNAc
# Summary of the method: as §1
# [13] = target: Gal(b1-4)GlcNAc(b1-3)Gal(b1-4)Glc
# Summary of the method: as §1
# [14] = target: Gal(b1-4)GlcNAc(b1-3)Gal(b1-4)GlcNAc(b1-2)Man(a1-3)[Gal(b1-4)GlcNAc(b1-3)Gal(b1-4)GlcNAc(b1-2)Man(a1-6)]Man(b1-4)GlcNAc(b1-4)GlcNAc
# Summary of the method: as §1
# [15] = target: Gal(b1-4)GlcNAc(b1-3)Gal(b1-4)GlcNAc(b1-3)Gal(b1-4)GlcNAc(b1-2)Man(a1-3)[Gal(b1-4)GlcNAc(b1-3)Gal(b1-4)GlcNAc(b1-3)Gal(b1-4)GlcNAc(b1-2)Man(a1-6)]Man(b1-4)GlcNAc(b1-4)GlcNAc
# Summary of the method: as §1
# [16] = target: Gal(b1-4)GlcNAc(b1-3)Gal(b1-4)GlcNAc(b1-3)Gal(b1-4)GlcNAc(b1-2)Man(a1-3)[Gal(b1-4)GlcNAc(b1-3)Gal(b1-4)GlcNAc(b1-3)Gal(b1-4)GlcNAc(b1-2)Man(a1-6)]Man(b1-4)GlcNAc(b1-4)[Fuc(a1-6)]GlcNAc
# Summary of the method: as §1
# [17] = target: Gal(b1-4)GlcNAc(b1-3)Gal(b1-4)GlcNAc(b1-3)Gal(b1-4)GlcNAc(b1-2)[Gal(b1-4)GlcNAc(b1-3)Gal(b1-4)GlcNAc(b1-3)Gal(b1-4)GlcNAc(b1-6)]Man(a1-6)[Gal(b1-4)GlcNAc(b1-3)Gal(b1-4)GlcNAc(b1-3)Gal(b1-4)GlcNAc(b1-2)Man(a1-3)]Man(b1-4)GlcNAc(b1-4)[Fuc(a1-6)]GlcNAc
# Summary of the method: as §1
# [18] = target: Gal(b1-4)GlcNAc(b1-3)Gal(b1-4)GlcNAc(b1-3)Gal(b1-4)GlcNAc(b1-3)Gal(b1-4)GlcNAc(b1-3)Gal(b1-4)GlcNAc(b1-2)Man(a1-3)[Gal(b1-4)GlcNAc(b1-3)Gal(b1-4)GlcNAc(b1-3)Gal(b1-4)GlcNAc(b1-3)Gal(b1-4)GlcNAc(b1-3)Gal(b1-4)GlcNAc(b1-2)Man(a1-6)]Man(b1-4)GlcNAc(b1-4)GlcNAc
# Summary of the method: as §1
# [19] = target: Gal(b1-4)GlcNAc(b1-3)Gal(b1-4)GlcNAc(b1-3)[Gal(b1-4)GlcNAc(b1-3)Gal(b1-4)GlcNAc(b1-6)]GalNAc
# Summary of the method: as §1
# [20] = target: Gal(b1-4)GlcNAc(b1-6)[Gal(b1-4)GlcNAc(b1-3)]GalNAc
# Summary of the method: as §1
# Gal3S4S(b1-4)GlcNAc = target: Gal3S4S(b1-4)GlcNAc
# Summary of the method: as §1
# Gal4S(b1-4)GlcNAc = target: Gal4S(b1-4)GlcNAc
# Summary of the method: as §1
# [21] = target: GalNAc(a1-3)GalNAc(b1-3)Gal(a1-4)Gal(b1-4)Glc
# Summary of the method: as §1
# GalNAc(b1-3)GalNAc = target: GalNAc(b1-3)GalNAc
# Summary of the method: as §1
binder,measurement,setting,value
B1,glycan array binding signal (z-score),[1],-0.237
same,glycan array binding signal (z-score),[2],3.3
same,glycan array binding signal (z-score),Fuc(a1-2)Gal(b1-4)Glc6S,0.321
same,glycan array binding signal (z-score),[3],-0.3
same,glycan array binding signal (z-score),[4],-0.046
same,glycan array binding signal (z-score),[5],-0.054
same,glycan array binding signal (z-score),[6],0.017
same,glycan array binding signal (z-score),[7],-0.664
same,glycan array binding signal (z-score),[8],0.28
same,glycan array binding signal (z-score),[9],0.035
same,glycan array binding signal (z-score),[10],-0.811
same,glycan array binding signal (z-score),Gal(b1-4)Glc6S,-0.359
same,glycan array binding signal (z-score),[11],-0.732
same,glycan array binding signal (z-score),[12],0.092
same,glycan array binding signal (z-score),[13],-0.535
same,glycan array binding signal (z-score),[14],4.08
same,glycan array binding signal (z-score),[15],4
same,glycan array binding signal (z-score),[16],2.03
same,glycan array binding signal (z-score),[17],2.31
same,glycan array binding signal (z-score),[18],3.86
same,glycan array binding signal (z-score),[19],4.39
same,glycan array binding signal (z-score),[20],-0.568
same,glycan array binding signal (z-score),Gal3S4S(b1-4)GlcNAc,0.144
same,glycan array binding signal (z-score),Gal4S(b1-4)GlcNAc,0.875
same,glycan array binding signal (z-score),[21],-0.709
same,glycan array binding signal (z-score),GalNAc(b1-3)GalNAc,-0.807
